Unmarked numbers belong to inactive results. The source made the active and inactive calls. Calls follow the shape of the full dose curve.
assay: G protein-coupled receptor (GPCR) small molecule agonists, calcium flux assay: HEK293 wild type cell line counter screen (AID 1920065); conditions: HEK293 WT calcium flux, fluorescence, agonist mode; series mostly up to 57.6 µM; activation: at the top concentration
Description: U.S. Tox21 Program National Center for Advancing Translational Sciences [NCATS] Division of Preclinical Innovation [DPI] U.S. Environmental Protection Agency [EPA] National Institutes of Environmental Health Sciences [NIEHS] National Toxicology Program [NTP] U.S. Food and Drug Administration [FDA] Assay overview: The increased intracellular calcium release that occurred upon G protein-coupled receptor (GPCR) activation led to the frequent use of calcium flux assays to detect GPCR activation. For the purpose of studying and screening compounds that may activate GPCR, receptor-overexpressing models were typically generated using Hek293 wild-type (WT) cells. In order to eliminate the compounds that may have induced calcium release for non-specific activation, a counter-assay utilizing calcium flux on Hek293 WT cells was performed. The data were formulated in order to serve as a control for any calcium flux detection utilizing Hek293 cells with either GPCR overexpression or gene modification. The procurement of Hek293 WT cells from ATCC. Fluorescence intensity can be utilized to determine the activation of the compound in a calcium flux assay. As a counter control, this cell line was utilized to screen the Tox21 10K compound library.
Assay Protocol Summary: Hek293 cells were dispensed at 1500cells/4uL/well in 1536-well black wall/clear bottom plates using a multidrop dispenser. After the assay plates were incubated at a 37 C/5% CO2 incubator for 18 hours, 4 uL of Calcium Dye Solution was added to each well. The plates were incubated at 37 C for 1 hour. For agonist mode, 23 nL of compounds dissolved in DMSO, positive control (ATP) or DMSO only was transferred to the assay plate by a pin tool station. The fluorescence intensity in the plates was measured using FDSS 7000EX kinetic plate reader with a filter set of Ex/Em=480/540 for 3 min at 1 sec intervals. Each test compound was measured at 15 concentrations and in triplicates.
% is scaled to controls: 0 for no effect and ±100 for the full control effect.

Q: Which “activation” value does the source give for O=C1C=CC(=O)c2ccccc21 here?
A: 2.88%

Q: For CCOP(=S)(OCC)SCS(=O)(=O)CC, which “activation” value is on record?
A: -0.995%

Q: For C[N+](C)(C)CCCl, which “activation” value is on record?
A: 1.78%

Q: With O=c1ssc(Cl)c1Cl as the compound, how does the “activation” value read?
A: 0.539%

Q: With CCCCN(CCCC)C(=S)S as the compound, how does the “activation” value read?
A: 0.108%

Q: With C#CC(O)(C=CCl)CC (stereo not given) as the compound, how does the “activation” value read?
A: -0.104% [at 26.5 µM]

Q: Which “activation” value does the source give for OCC(c1ccc(Cl)cc1)c1ccc(Cl)cc1 here?
A: -0.245%

Q: With CC(C)(c1ccccc1)c1ccc(O)cc1 as the compound, how does the Potency read?
A: inactive

Q: With Oc1cccc(Cl)c1Cl as the compound, how does the “activation” value read?
A: -0.917%

Q: Which activation does the source give for O=C1c2ccccc2C(=O)c2ccccc21 here?
A: 0.614% [at 11.8 µM]

Q: With CC(=O)c1ccc(-c2ccccc2)cc1 as the compound, how does the “activation” value read?
A: -1.42%

Q: Which “activation” value does the source give for CCCN1CCC[C@@H]2Cc3[nH]ncc3C[C@H]21 here?
A: -0.745% [at 26.5 µM]

Q: Which “activation” value does the source give for CCC/C(=N\OCC)C1=C(O)CC(CC(C)SCC)CC1=O (stereo not given) here?
A: -0.766%

Q: For COc1ccc(C(=O)c2c(C)n(CCN3CCOCC3)c3ccccc23)cc1, which “activation” value is on record?
A: 3.38% [at 26.5 µM]

Q: Which “activation” value does the source give for Cc1cc(C)nc(Nc2ccccc2)n1 here?
A: -1.56%

Q: For Oc1cccc(Cl)c1, which “activation” value is on record?
A: -1.8%

Q: Which “activation” value does the source give for CC(C)(C)C(O)/C(=C\c1ccc(Cl)cc1Cl)n1cncn1 (stereo not given) here?
A: 0%

Q: With CC(=O)NNc1ccccc1 as the compound, how does the “activation” value read?
A: -0.204%

Q: With NS(=O)(=O)C(F)(F)C(F)(F)C(F)(F)C(F)(F)C(F)(F)C(F)(F)C(F)(F)C(F)(F)F as the compound, how does the “activation” value read?
A: 0.964%

Q: Which “activation” value does the source give for COP(=S)(OC)Oc1ccc([N+](=O)[O-])cc1Cl here?
A: 0.65%

Q: For CC1(C)COP(Oc2ccccc2)OC1, which “activation” value is on record?
A: 0.146%

Q: Which “activation” value does the source give for NC(=S)C(N)=S here?
A: 0.178%

Q: For BrCCCBr, which “activation” value is on record?
A: 0.147%

Q: Which “activation” value does the source give for COC(C)(C)CCC[C@H](C)C/C=C/C(C)=C/C(=O)OC(C)C here?
A: -1.81%

Q: Which “activation” value does the source give for CCOP(=O)(OCC)Oc1nc(Cl)c(Cl)cc1Cl here?
A: -0.613%

Q: With ClCCCCCCCl as the compound, how does the “activation” value read?
A: -0.119%

Q: For Nc1ccccc1C(=O)Oc1ccc2ccccc2c1, which “activation” value is on record?
A: -1.55%

Q: For COC(=O)N(C(=O)N1COC2(C(=O)OC)Cc3cc(Cl)ccc3C2=N1)c1ccc(OC(F)(F)F)cc1 (stereo not given), which “activation” value is on record?
A: -0.364% [at 26.5 µM]

Q: For CC(=O)[O-].CC(=O)[O-].O.O.[Zn+2], which “activation” value is on record?
A: -0.673%

Q: With N[C@@H]1C[C@H]1c1ccccc1 as the compound, how does the “activation” value read?
A: 3.17% [at 26.5 µM]

Q: For c1cc(OCC2CO2)ccc1Cc1ccc(OCC2CO2)cc1 (stereo not given), which Potency is on record?
A: inactive

Q: Which “activation” value does the source give for COC(=O)/C=C(\C)OP(=O)(OC)OC here?
A: -0.377%

Q: With CC(C)(CCl)C(=O)Cl as the compound, how does the “activation” value read?
A: -0.618%

Q: With CCN(CC)C(=O)N[C@@H]1C=C2c3cccc4[nH]cc(c34)C[C@@H]2N(C)C1 as the compound, how does the “activation” value read?
A: 4.21% [at 26.5 µM]

Q: With O=C1C(Cl)C(CCl)CN1c1cccc(C(F)(F)F)c1 (stereo not given) as the compound, how does the “activation” value read?
A: -1.17%

Q: For CNC(=O)O/N=C(\C)C(C)S(C)(=O)=O (stereo not given), which “activation” value is on record?
A: 0.177% [at 544 µM]

Q: For CCOC(=O)CCN(SN(C)C(=O)Oc1cccc2c1OC(C)(C)C2)C(C)C, which “activation” value is on record?
A: -2.07%

Q: Which “activation” value does the source give for CCC(OC(C)=O)C(CC(C)NC)(c1ccccc1)c1ccccc1 (stereo not given) here?
A: 1.24%

Q: With O=[N+]([O-])c1ccc(Oc2ccc(C(F)(F)F)cc2[N+](=O)[O-])cc1 as the compound, how does the “activation” value read?
A: 0.528%

Q: With CCN1CCC2(CC1)COc1cc3c(cc12)N(C(=O)c1ccc(-c2ccc(-c4nnc(C)o4)cc2C)cc1)CC3 as the compound, how does the “activation” value read?
A: -0.981%
